Results: the antibiotic and cytotoxicity screens of Wong et al. (2023)
In all, about 39,000 compounds went through this assay and about 1,500 (3.8%) were called active. The entries come from a sample that favours actives as a whole.

test system: HSkMC (human skeletal muscle cells); test: cytotoxicity call (relative viability < 0.9); conditions: 10 µM

Row | Compound | cytotoxicity call
1 | Cc1ccc(S[C@]2(C(=O)NC(C)C)CC(=O)N(C3CCCCC3)[C@@H]2c2ccc(CO)cc2I)cc1 | inactive
2 | C[C@@H]1CCCCO[C@H](CN(C)S(=O)(=O)c2cccs2)[C@H](C)CN([C@@H](C)CO)C(=O)c2cc(NC(=O)Nc3ccccc3)ccc2O1 | inactive
3 | C[C@H]1CN([C@@H](C)CO)C(=O)c2cccc(NC(=O)Nc3ccc(C(F)(F)F)cc3)c2O[C@H]1CN(C)CC1CCCCC1 | inactive
4 | COc1ccc(S(=O)(=O)Nc2ccc3c(c2)C(=O)N([C@H](C)CO)C[C@H](C)[C@H](CN(C)C(=O)Nc2c(C)noc2C)OCCCC[C@H](C)O3)cc1 | inactive
5 | COC(=O)C1=C(C)NC(C)=C(C(=O)OC(C)(C)CN(C)CCC(c2ccccc2)c2ccccc2)[C@@H]1c1cccc([N+](=O)[O-])c1 | active
6 | COc1ccc(S(=O)(=O)N(C)C[C@H]2OCCCC[C@@H](C)Oc3ccc(NC(=O)CCC(F)(F)F)cc3C(=O)N([C@@H](C)CO)C[C@@H]2C)cc1 | inactive
7 | CN1CCN(C(=O)C[C@H]2C=C[C@H](NC(=O)Cc3ccccn3)[C@H](CO)O2)CC1 | inactive
8 | COc1ccc(NC(=O)Nc2ccc3c(c2)[C@@H]2C[C@@H](CC(=O)NCc4ccncc4)O[C@H](CO)[C@@H]2O3)cc1 | inactive
9 | Cc1ccc(S(=O)(=O)N(C)C[C@H]2Oc3ccc(NC(=O)Nc4ccc(C(F)(F)F)cc4)cc3CC(=O)N([C@@H](C)CO)C[C@@H]2C)cc1 | inactive
10 | COCCOC(=O)N1C(=O)[C@@]2(c3cc(C#Cc4ccc(OC)cc4)ccc31)[C@H](c1ccccc1OCCO)N1[C@H](c3ccccc3)[C@H](c3ccccc3)OC(=O)[C@H]1[C@@H]2C(=O)N1CCN(c2ncccn2)CC1 | inactive
11 | O=C(C[C@@H]1CC[C@H]2NC[C@H](O)COC[C@@H]2O1)NCCN1CCCC1 | inactive
12 | COc1ccc(S(=O)(=O)Nc2ccc3c(c2)C(=O)N([C@H](C)CO)C[C@@H](C)[C@H](CN(C)Cc2ccc(-c4ccccc4)cc2)O3)cc1 | inactive
13 | COc1ccc(S(=O)(=O)Nc2ccc3c(c2)C(=O)N([C@@H](C)CO)C[C@@H](C)[C@H](CN(C)C(=O)Nc2ccc(F)cc2)OCCCC[C@@H](C)O3)cc1 | inactive
14 | C[C@@H]1CN([C@@H](C)CO)C(=O)c2ccccc2-c2ccccc2CO[C@@H]1CN(C)C(=O)Nc1ccc(F)cc1 | inactive
15 | Cc1cn(CCN2CCN(c3ccccc3-c3cc(C#N)cc(C(=O)NCCCN4CCCC4)c3)CC2)c2ccccc12 | active
16 | C[C@@H]1CN([C@H](C)CO)C(=O)Cc2cc(NS(C)(=O)=O)ccc2O[C@@H]1CN(C)C(=O)Nc1ccc(F)cc1 | inactive
17 | C[C@H]1CN([C@@H](C)CO)C(=O)c2cccc(NC(=O)Nc3cccc4ccccc34)c2O[C@H]1CN(C)C(=O)Nc1ccccc1 | inactive
18 | C[C@H](CO)N1C[C@H](C)[C@@H](CN(C)Cc2ccc(-c3ccccc3)cc2)Oc2ccc(NC(=O)Nc3ccccc3)cc2CC1=O | inactive
19 | C[C@@H]1CN([C@H](C)CO)C(=O)c2cccc(NC(=O)c3ccncc3)c2O[C@H]1CN(C)S(=O)(=O)c1ccccc1 | inactive
20 | COc1ccc(NC(=O)Nc2ccc3c(c2)C(=O)N([C@H](C)CO)C[C@@H](C)[C@H](CN(C)S(=O)(=O)c2ccc(Cl)cc2)OCCCC[C@H](C)O3)cc1 | inactive
21 | C[C@H](CO)N1C[C@H](C)[C@@H](CN(C)C(=O)Nc2ccc(F)cc2)Oc2c(NC(=O)Nc3cccc4ccccc34)cccc2C1=O | inactive
22 | C[C@@H]1CCCCO[C@H](CN(C)C(=O)Nc2ccc3c(c2)OCO3)[C@H](C)CN([C@@H](C)CO)C(=O)c2cc(NC(=O)Nc3ccc(F)cc3)ccc2O1 | inactive

Row | Compound | cytotoxicity call
23 | C[C@H](CO)N1C[C@H](C)[C@H](CN(C)S(=O)(=O)c2ccc(Cl)cc2)Oc2ccc(NC(=O)CCN3CCOCC3)cc2CC1=O | inactive
24 | C[C@@H]1CN([C@@H](C)CO)C(=O)c2cc(NC(=O)Nc3ccc(F)cc3)ccc2O[C@@H]1CN(C)C(=O)Nc1ccc(C(F)(F)F)cc1 | active
25 | COc1ccc(S(=O)(=O)Nc2ccc3c(c2)C(=O)N([C@H](C)CO)C[C@@H](C)[C@H](CN(C)C(=O)Nc2ccc4c(c2)OCO4)OCCCC[C@@H](C)O3)cc1 | inactive
26 | C[C@@H]1CCCCO[C@@H](CN(C)CC2CCCCC2)[C@H](C)CN([C@H](C)CO)C(=O)c2cc(NC(=O)Nc3ccc(F)cc3)ccc2O1 | inactive
27 | C=C1C[C@@H]2CC[C@@]34C[C@H]5O[C@H]6[C@@H](O3)[C@H]3O[C@H](CC[C@@H]3O[C@H]6[C@H]5O4)CC(=O)C[C@@H]3[C@@H](OC)[C@@H](C[C@H](O)CN)O[C@H]3C[C@H]3O[C@@H](CC[C@@H]1O2)C[C@@H](C)C3=C | active
28 | Cc1noc(C)c1CC(=O)N1CCCC[C@@H]1CCOc1cccc(CN(C)Cc2cccc3cccnc23)c1 | inactive
29 | C[C@@H]1CCCCO[C@H](CN(C)C(=O)c2ccncc2)[C@H](C)CN([C@H](C)CO)C(=O)c2cc(NS(=O)(=O)c3ccc(Cl)cc3)ccc2O1 | inactive
30 | C=C1CCC=C(C)CCC2C1CC2(C)C.O (single isomer, unassigned; (-)) [(-)E-CARYOPHYLLENE hydrate ] | inactive
31 | COc1ccc(CN(C)C[C@H]2Oc3c(NC(=O)Nc4ccc(C(F)(F)F)cc4)cccc3C(=O)N([C@H](C)CO)C[C@@H]2C)cc1 | active
32 | C=CCN1C(=O)[C@]2(O[C@H](CCO)[C@@H]([Si](C)(C)c3ccc(OC)cc3)[C@@H]2C)c2cc(N(C=O)c3ccccc3)ccc21 | active
33 | C[C@H](CO)N1C[C@H](C)[C@@H](CN(C)C(=O)Nc2ccc(F)cc2)Oc2ccc(NC(=O)Nc3cccc4ccccc34)cc2CC1=O | inactive
34 | C[C@H](CO)N1C[C@H](C)[C@@H](CN(C)S(=O)(=O)c2ccc(Cl)cc2)OCc2cn(nn2)CCCC1=O | inactive
35 | C[C@@H]1CN([C@@H](C)CO)C(=O)c2cc(NC(=O)Nc3ccccc3)ccc2O[C@H]1CN(C)Cc1ccc(Oc2ccccc2)cc1 | inactive
36 | C[C@@H]1CCCCO[C@@H](CN(C)C(=O)Nc2cccc3ccccc23)[C@@H](C)CN([C@H](C)CO)C(=O)c2cc(NC(=O)Nc3ccc(C(F)(F)F)cc3)ccc2O1 | active
37 | COCC(=O)N1C[C@@H](C)[C@H](OC)CN(C)C(=O)c2cc(NC(=O)c3ccc(OC)cc3)ccc2OC[C@H]1C | inactive
38 | COc1ccc(S(=O)(=O)Nc2ccc3c(c2)CC(=O)N([C@@H](C)CO)C[C@@H](C)[C@@H](CN(C)Cc2ccncc2)O3)cc1 | inactive
39 | O=C(C[C@H]1C[C@@H]2c3cc(NS(=O)(=O)c4ccc(F)cc4)ccc3O[C@@H]2[C@H](CO)O1)NCc1cccnc1 | inactive
40 | C[C@H](CO)N1C[C@H](C)[C@H](CN(C)S(=O)(=O)c2ccccc2)Oc2ccc(NS(=O)(=O)c3cn(C)cn3)cc2C1=O | inactive
41 | C[C@H](CO)N1C[C@H](C)[C@H](CN(C)Cc2ccc(F)cc2)Oc2cc(C#CC(C)(C)O)ccc2S1(=O)=O | inactive
42 | Cc1ccc(S(=O)(=O)Nc2ccc3c(c2)C(=O)N([C@H](C)CO)C[C@H](C)[C@H](CN(C)Cc2ccc(-c4ccccc4)cc2)O3)cc1 | active
43 | Nc1ncn([C@@H]2O[C@H](CO)[C@@H](O)[C@H]2O)c(=O)n1 | active
44 | CC(=O)OC1CCC2(C)C(CCC3C2CCC2(C)C3CC3OC4(CCC(C)CO4)C(C)C32)C1 (stereo unspecified) | inactive

Row | Compound | cytotoxicity call
45 | Cc1cn(CCC#N)c2ccccc12 | inactive
46 | COc1ccc(S(=O)(=O)Nc2cccc3c2O[C@@H](CN(C)S(=O)(=O)c2ccccc2)[C@H](C)CN([C@@H](C)CO)C3=O)cc1 | inactive
47 | C[C@@H]1CCCCO[C@@H](CN(C)Cc2ccncc2)[C@H](C)CN([C@H](C)CO)C(=O)c2cc(NC(=O)Cc3ccccc3)ccc2O1 | inactive
48 | C[C@@H]1CN([C@H](C)CO)C(=O)Cc2cc(NC(=O)CCCCCC(=O)Nc3ccccc3N)ccc2O[C@@H]1CN(C)Cc1ccc(C(F)(F)F)cc1 | active
49 | Cc1noc(C)c1NC(=O)Nc1ccc2c(c1)C(=O)N([C@H](C)CO)C[C@H](C)[C@H](CN(C)S(=O)(=O)c1cccs1)OCCCC[C@H](C)O2 | inactive
50 | C[C@@H]1CCCCO[C@@H](CN(C)C(=O)Nc2ccccc2)[C@@H](C)CN([C@H](C)CO)C(=O)c2cc(NC(=O)Nc3ccccc3)ccc2O1 | inactive
51 | C[C@@H]1CN([C@@H](C)CO)S(=O)(=O)c2ccc(C#Cc3ccncc3)cc2O[C@H]1CN(C)C(=O)Nc1ccc2c(c1)OCO2 | active
52 | COc1ccc(NC(=O)Nc2ccc3c(c2)C(=O)N([C@H](C)CO)C[C@H](C)[C@@H](CN(C)C(=O)NC2CCCCC2)OCCCC[C@@H](C)O3)cc1 | inactive
53 | COc1ccc(CN(C)C[C@H]2Oc3ccc(NS(C)(=O)=O)cc3C(=O)N([C@@H](C)CO)C[C@@H]2C)cc1 | inactive
54 | C[C@@H]1CN([C@H](C)CO)C(=O)Cc2cc(NC(=O)C3CCCCC3)ccc2O[C@@H]1CN(C)Cc1ccc(Oc2ccccc2)cc1 | active
55 | COCC#Cc1ccc2c(c1)O[C@@H](CN(C)C(=O)C1CCOCC1)[C@H](C)CN([C@H](C)CO)S2(=O)=O | inactive
56 | CNC(=O)C[C@@H]1CC[C@@H]2[C@H](COC[C@H](O)CN2C(=O)Nc2cccc(OC)c2)O1 | inactive
57 | C[C@@H]1CN([C@H](C)CO)C(=O)CCCn2cc(nn2)CO[C@H]1CN(C)S(=O)(=O)c1ccc(Oc2ccccc2)nc1 | inactive
58 | C=CC[C@H](CC(=O)N(CCO)Cc1ccccc1)C(=O)NC[C@H](OC(=O)[C@@H](CC=C)Cc1ccc(F)cc1)c1ccccc1 | active
59 | C[C@H]1CN([C@@H](C)CO)C(=O)Cc2cc(NC(=O)Nc3cccc4ccccc34)ccc2O[C@@H]1CN(C)C(=O)Nc1ccc(C(F)(F)F)cc1 | inactive
60 | C[C@@H]1CN([C@H](C)CO)C(=O)c2c(c3ccccc3n2C)-c2ccccc2CO[C@@H]1CN(C)C(=O)[C@H](C)c1ccccc1 | active
61 | Cc1ccc(S(=O)(=O)Nc2ccc3c(c2)C(=O)N([C@H](C)CO)C[C@H](C)[C@@H](CN(C)Cc2ccc(Cl)c(Cl)c2)O3)cc1 | inactive
62 | C[C@H](CO)N1C[C@H](C)[C@@H](CN(C)Cc2ccc(C(=O)O)cc2)OCCCC[C@H](C)Oc2ccc(NC(=O)CCC(F)(F)F)cc2C1=O | inactive
63 | O=C(C[C@H]1C=C[C@@H](NC(=O)Cc2ccccn2)[C@@H](CO)O1)NCCCN1CCOCC1 | inactive
64 | Cc1cc(C)n([C@@H](C)CN)n1 | inactive
65 | C[C@@H]1CN([C@H](C)CO)S(=O)(=O)c2ccc(-c3ccc(C(=O)N(C)C)cc3)cc2O[C@H]1CN(C)C(=O)C1CC1 | inactive
66 | COc1ccc(S(=O)(=O)Nc2ccc3c(c2)C(=O)N([C@H](C)CO)C[C@H](C)[C@H](CN(C)C(=O)c2ccccc2)OCCCC[C@@H](C)O3)cc1 | inactive
